# Reference: the supplement of paper PMC12669797
# ± gives the standard deviation of the averaged measurements.
# Tests used:
# ES2 = assay: cell viability relative to DMSO control (MTS) (fraction of DMSO control); higher = more viable cells / less growth inhibition; conditions: 10 µM; 48 h
# In short: (§1)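 TOV-21G and ES2 clear cell carcinoma cells were plated in 96-well plates at 5000 cells per well, grown for 24 h, and then exposed to a 367-compound […] library at a final concentration of 10 µM, with vehicle alone in control wells. An MTS assay (CellTiter 96 AQueous One Solution) was read 48 h later according to the manufacturer's protocol. Viability is reported as a fraction of the vehicle control.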
# TOV-21G = assay: as above; conditions: 10 µM; 48 h
# In short: as §1
SMILES,cell viability (ES2),cell viability (TOV-21G)
CC[n+]1c(/C=C/N(C)c2ccccc2)n(-c2ccccc2)c2ccc(-c3nc4ccccc4s3)cc21 [Akt Inhibitor IV],0.308,0.218
C[S+]([O-])c1ccc(-c2nc(-c3ccc(F)cc3)c(-c3ccncc3)[nH]2)cc1 (stereo unspecified),0.916,0.908
CO[C@H]1C[C@@H]2CC[C@@H](C)[C@@](O)(O2)C(=O)C(=O)N2CCCC[C@H]2C(=O)O[C@H]([C@H](C)C[C@@H]2CC[C@@H](OC(=O)C(C)(CO)CO)[C@H](OC)C2)CC(=O)[C@H](C)/C=C(\C)[C@@H](O)[C@@H](OC)C(=O)[C@H](C)C[C@H](C)/C=C/C=C/C=C/1C [temsirolimus],0.824,0.516
NNCCc1ccccc1 [Phenelzine],1.13,1.25
CC(C)(C)c1cc(O)ccc1O [t-Butylhydroquinone (BHQ)],0.939,1.11
CC(C)CC(=O)N[C@H](C(=O)N[C@H](C(=O)N[C@@H](CC(C)C)[C@@H](O)CC(=O)N[C@@H](C)C(=O)N[C@@H](CC(C)C)[C@@H](O)CC(=O)O)C(C)C)C(C)C [Pepstatin A],0.807,1.18
Oc1ccc(-c2nc(-c3ccc(F)cc3)c(-c3ccncc3)[nH]2)cc1,0.468,0.806
CC(=O)N[C@@H](CS)C(=O)O [N-Acetyl-L-cysteine],1.04,0.965
COc1c(C=O)c(O)cc2c1C(=O)c1ccccc1C2=O [Damnacanthal],1.05 ± 0.021,0.974 ± 0.19
COc1ccc(Cl)cc1C(=O)NCCc1ccc(S(=O)(=O)NC(=O)NC2CCCCC2)cc1 [Glibenclamide],0.829,0.958
OCCn1cc(-c2cnc3nnn(Cc4ccc5ncccc5c4)c3n2)cn1,1.05,1.18
COc1cc(Nc2ncc3c(n2)-c2ccc(Cl)cc2C(c2c(F)cccc2OC)=NC3)ccc1C(=O)O,0.769,0.619
O=c1oc2c(O)c(O)cc3c(=O)oc4c(O)c(O)cc1c4c23 [Ellagic acid],0.827,0.935
COc1ccc(Cn2ccc3ccc(C(=O)NO)cc32)cc1,0.928,0.919
CO[C@H]1C[C@@H]2CC[C@@H](C)[C@@](O)(O2)C(=O)C(=O)N2CCCC[C@H]2C(=O)O[C@H]([C@H](C)C[C@@H]2CC[C@@H](O)[C@H](OC)C2)CC(=O)[C@H](C)/C=C(\C)[C@@H](O)[C@@H](OC)C(=O)[C@H](C)C[C@H](C)/C=C/C=C/C=C/1C [Rapamycin],0.854,0.576
CC(C)(C)NC(=O)[C@H]1CC[C@H]2[C@@H]3CC[C@H]4NC(=O)C=C[C@]4(C)[C@H]3CC[C@]12C [Finasteride],1.3,0.952
NC(=O)c1ccccc1 [Benzamide],0.902,0.989
O=c1c(-c2ccc(O)cc2)coc2cc(O)cc(O)c12 [Genistein],1.31,0.988
O=C(c1cc(Cc2n[nH]c(=O)c3ccccc23)ccc1F)N1CCN(C(=O)C2CC2)CC1 [Olaparib],0.77,0.888
CC[C@@]1(O)C[C@H](O[C@H]2C[C@H](N(C)C)[C@H](O[C@H]3C[C@H](O)[C@H](O[C@H]4CCC(=O)[C@H](C)O4)[C@H](C)O3)[C@H](C)O2)c2c(cc3c(c2O)C(=O)c2c(O)cccc2C3=O)[C@H]1C(=O)OC [Aclarubicin],0.6,0.385
COc1cc2nccc(Oc3ccc(NC(=S)NC(=O)c4ccccc4C)cc3)c2cc1OC [PDGF receptor tyrosine kinase inhibitor V],0.874,0.525

SMILES,cell viability (ES2),cell viability (TOV-21G)
C=CCNC1=C2C[C@@H](C)C[C@H](OC)[C@H](O)[C@@H](C)/C=C(\C)[C@H](OC(N)=O)[C@@H](OC)/C=C\C=C(/C)C(=O)NC(=CC1=O)C2=O,0.541,0.575
Cc1c(C)c2c(c(C)c1O)CCC(C)(COc1ccc(CC3SC(=O)NC3=O)cc1)O2 (stereo unspecified) [Troglitazone],0.835,1.26
Cc1c2oc3c(C)ccc(C(=O)N[C@@H]4C(=O)N[C@H](C(C)C)C(=O)N5CCC[C@H]5C(=O)N(C)CC(=O)N(C)[C@@H](C(C)C)C(=O)O[C@@H]4C)c3nc-2c(C(=O)N[C@@H]2C(=O)N[C@H](C(C)C)C(=O)N3CCC[C@H]3C(=O)N(C)CC(=O)N(C)[C@@H](C(C)C)C(=O)O[C@@H]2C)c(N)c1=O [Actinomycin D],0.584,0.456
CCCOc1ccccc1-c1nc2[nH]nnc2c(=O)[nH]1 [Zaprinast],0.909,1.03
CNC(=O)c1cc(Oc2ccc(NC(=O)Nc3ccc(Cl)c(C(F)(F)F)c3)cc2)ccn1 [sorafenib],0.402,0.604
CC(=O)N[C@@H](CSC(=O)[C@]1([C@@H](O)C(C)C)NC(=O)[C@H](C)[C@@H]1O)C(=O)O [Lactacystin],0.637,0.482
Cc1nc2sccn2c(=O)c1CCN1CCC(=C(c2ccccc2)c2ccc(F)cc2)CC1,0.963,1.04
O=C(NCc1ccccc1)c1csc(Nc2ccncn2)n1 [Thiazovivin],0.941,1.04
Nc1nc(Nc2ccc(S(N)(=O)=O)cc2)nn1C(=S)Nc1c(F)cccc1F [Cdk1/2 inhibitor III],0.687,0.665
O=C(Nc1cccc2cccnc12)c1ccc(N2C(=O)[C@@H]3[C@H](C2=O)[C@@H]2C=C[C@H]3C2)cc1 [IWR-1-endo],0.998,0.582
COC(=O)c1ccc(NCc2cc(O)ccc2O)cc1,1.414 ± 0.0028,1.06 ± 0.026
CCN(CC)CCCCNc1ncc2cc(-c3cc(OC)cc(OC)c3)c(NC(=O)NC(C)(C)C)nc2n1,0.366,0.915
COc1cc2c(cc1OC)-c1[nH]nc(Nc3cccc(F)c3)c1C2 [PDGF receptor tyrosine kinase inhibitor IV],0.288,0.297
CC(C)n1nc(-c2cc3cc(O)ccc3[nH]2)c2c(N)ncnc21 [Torkinib],0.417,0.38
CC(C)c1cc(/C=C(\C#N)C(=O)NCCCc2ccccc2)cc(C(C)C)c1O,1.3 ± 0.21,0.938 ± 0.063
O=C(CCCCCCC(=O)Nc1ccccc1)NO [vorinostat],0.38,0.388
Nc1nc2c(nc(Sc3ccc(Cl)cc3)n2C2O[C@@H]3CO[P+](O)(S)OC3[C@@H]2O)c(=O)[nH]1 (stereo partly specified),1.02 ± 0.17,0.856 ± 0.084
COc1cc2ncnc(Nc3cccc(Cl)c3)c2cc1OC,1.04 ± 0.12,0.839 ± 0.24
CS(=O)(=O)CCNCc1ccc(-c2ccc3ncnc(Nc4ccc(OCc5cccc(F)c5)c(Cl)c4)c3c2)o1 [lapatinib],0.482,4.68
CCCCCCCCCCC[C@@H](C[C@@H]1OC(=O)[C@H]1CCCCCC)OC(=O)[C@H](CC(C)C)NC=O [orlistat],1.08,1.14
COc1cc2c(NC3CCN(C(C)C)CC3)nc(C3CCCCC3)nc2cc1OCCCN1CCCC1,0.337,0.486

SMILES,cell viability (ES2),cell viability (TOV-21G)
COc1ccc(OC)c2c(=S)c3ccccc3[nH]c12,1.35,1.14
CCCS(=O)(=O)Nc1ccc(F)c(C(=O)c2c[nH]c3ncc(-c4ccc(Cl)cc4)cc23)c1F [Vemurafenib],0.651,0.881
C[n+]1ccc(-c2c3nc(c(-c4cc[n+](C)cc4)c4ccc([nH]4)c(-c4cc[n+](C)cc4)c4ccc([nH]4)c(-c4cc[n+](C)cc4)c4nc2C=C4)C=C3)cc1,0.933,0.79
C[C@@H](Oc1cc(-c2cnn(C3CCNCC3)c2)cnc1N)c1c(Cl)ccc(F)c1Cl [crizotinib],0.34,0.333
COc1cc(O)c(CC=C(C)C)c(O)c1C(=O)/C=C/c1ccc(O)cc1 [Xanthohumol],1.07,1.01
CN(C)CC[C@H](CSc1ccccc1)Nc1ccc(S(=O)(=O)NC(=O)c2ccc(N3CCN(Cc4ccccc4-c4ccc(Cl)cc4)CC3)cc2)cc1[N+](=O)[O-],0.713,0.358
Fc1ccc(Cl)cc1-c1nc(Nc2ccncc2)c2nccnc2n1,0.645,1.08
C1=Cc2nc1cc1nc(c(-c3ccccc3)c3ccc(cc4ccc([nH]4)c2-c2ccccc2)[nH]3)C=C1,0.908,1.19
CNCc1ccc(-c2[nH]c3cc(F)cc4c3c2CCNC4=O)cc1,0.686,0.746
NC1=N/C(=C2/CCNC(=O)c3[nH]ccc32)C(=O)N1 [Debromohymenialdisine (DBH)],1.25,1.12
CO[C@@]12[C@H](COC(N)=O)C3=C(C(=O)C(C)=C(N)C3=O)N1C[C@@H]1N[C@@H]12 [Mitomycin C],0.35,0.213
CC1=Nc2ccc(Cl)cc2S(=O)(=O)N1 [Diazoxide],0.816,0.996
COCC[n+]1c2c(n(Cc3cnccn3)c1C)C(=O)c1ccccc1C2=O,0.242,0.291
NC(=O)c1ccc2nc(-c3ccc(Oc4ccc(Cl)cc4)cc3)[nH]c2c1 [Chk2 inhibitor II],1.23,1.1
Nc1ncn([C@H]2C[C@H](O)[C@@H](CO)O2)c(=O)n1 [Decitabine],0.757,1.11
NC(=O)c1ccc(I)c([N+](=O)[O-])c1 [BSI-201 (Iniparib)],0.778,1.29
NS(=O)(=O)c1ccc(Nc2nc(OCC3CCCCC3)c3[nH]cnc3n2)cc1,0.699,0.784
COc1cc2ncnc(Nc3ccc(NC(=O)c4ccccc4)cc3)c2cc1OC [Aurora kinase inhibitor II],1.09,0.688
Cc1ccc(Nc2nccc(N(C)c3ccc4c(C)n(C)nc4c3)n2)cc1S(N)(=O)=O [pazopanib],0.96,0.864
COC(=O)Nc1nc2cc(C(=O)c3cccs3)ccc2[nH]1 [Nocodazole],0.451,0.464
O=C1NC(=O)c2c1c1c3ccccc3[nH]c1n1cncc21 [isogranulatimide],1.12,1.47
